Experiment [1] can be described thus: qHTS for differential inhibitors of proliferation of Plasmodium falciparum line 7G8 (AID 1815).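 Note: parasite growth measured after three days of incubation.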 Note: potency is the fitted concentration of half-maximal effect. Conditions: Plasmodium falciparum 7G8 proliferation inhibition; series mostly up to 28.7 µM.
A short description of experiment [2]: qHTS for differential inhibitors of proliferation of Plasmodium falciparum line GB4 (AID 1816).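 Note: parasite growth measured after 72 h incubation.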 Note: potency is the fitted concentration of half-maximal effect. The following applies: Potency: Plasmodium falciparum GB4 proliferation inhibition; series mostly up to 28.7 µM.
Experiment [3] can be described thus: qHTS for differential inhibitors of proliferation of Plasmodium falciparum line D10 (AID 1877).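 Note: parasites grown with compound for 72 h before DNA staining.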 Note: potency is the fitted concentration of half-maximal effect. Conditions: series mostly up to 28.7 µM. Background: qHTS replaces the single test concentration by a dilution series.
Experiment [4] is described as follows: qHTS for differential inhibitors of proliferation of Plasmodium falciparum line Dd2 (AID 1882). Note: nearly all actives have a fitted effect of over 65% in size. Note: potency is the fitted concentration of half-maximal effect. The following applies: Potency: Plasmodium falciparum Dd2 proliferation inhibition; series mostly up to 28.7 µM. In a few lines:
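RBC culture, 0.3% parasitemia / 2.5% Hct final; cpd added by pin tool in DMSO; 72 h, 37 C, 5% CO2; lysis buffer + SYBR Green I, o/n RT dark; FI 485/535; norm. to artemisinin 0.29 uM and DMSO.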

Experiment [5] in a line: qHTS for differential inhibitors of proliferation of Plasmodium falciparum line W2 (AID 1883).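 Note: parasites grown with compound for 72 h before lysis and staining.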 Note: potency is the fitted concentration of half-maximal effect. Conditions: Potency: Plasmodium falciparum W2 proliferation inhibition; series mostly up to 28.7 µM.
In experiment [6] the target is Ferritin light chain (Equus caballus) (UniProt P02791). In words: qHTS Validation Assay for Identification of Novel General Anesthetics (AID 2323). Conditions: horse apoferritin, anesthetic-site fluorescent probe displacement; series mostly up to 76.9 µM. In a few lines:
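Competitive displacement of the profluorescent anesthetic 1-AMA (50% saturated, PBS) from 10 uM apoferritin, 10 min, room temperature. Activity is normalized 380/535 nm fluorescence; concentration-response fitted with a four-parameter Hill equation.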

Experiment [7] is described as follows: qHTS for differential inhibitors of proliferation of Plasmodium falciparum line 3D7 (AID 1876). Note: potency is the fitted concentration of half-maximal effect. Conditions: P. falciparum 3D7 proliferation inhibition; series mostly up to 28.7 µM.
The nature of experiment [8]: qHTS for differential inhibitors of proliferation of Plasmodium falciparum line HB3 (AID 1886).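 Note: parasites grown with compound for 72 h before SYBR Green readout.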 Note: potency is the fitted concentration of half-maximal effect. Conditions: Potency: Plasmodium falciparum HB3 proliferation inhibition; series mostly up to 28.7 µM.
Experiment [9] is described as follows: qHTS Assay for Modulators of Human Peripheral Myelin Protein 22 (PMP22) Expression/Activity (AID 1967; active = well fitted curve in the direction sought with a large enough effect in the signal ratio; the % refers to the signal ratio). Conditions: Cell-based PMP22 reporter, dual-color luciferase ratio, mouse Pmp22 promoter in mouse Schwann cells; series mostly up to 115 µM. Summed up: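 Readout is the corrected green/red luminescence ratio after 24 h compound exposure, normalised to untreated cells (0%). Engineered MSC80 mouse Schwann cells express green luciferase from the mouse Pmp22 promoter and red luciferase from EF-alpha as internal control.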

A short description of experiment [10]: qHTS Assay for Identification of Small Molecule Inducers of Hypoxia Response (AID 2120; active = well fitted curve in the direction sought with a large enough effect in the signal ratio, with a control signal flat, not every such curve was filed as active; the % refers to the signal ratio). The following applies: hypoxia response reporter cells, beta-lactamase ratio readout; series mostly up to 104 µM. In a few lines: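 Read-out: CCF4 FRET emission ratio 460nm/530nm (excitation 405nm), converted to %Activity, with AC50 fitted across a compound titration. ME-180 cells carried an HRE-driven beta-lactamase reporter; compound exposure 17 h, 37 degrees C.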

SMILES strings stand for the structures. Records with an inconclusive call do not appear. Active and inactive are the calls of the source. Unless noted, calls come from the whole dose curve; as a rule, active = well fitted curve in the direction sought with a large enough effect; inconclusive = small, poorly fitted or top-dose-only effect, or another doubt; inactive = no such curve, though single readings can be large; an effect the other way counts as inactive or inconclusive.

Sequence of Ferritin light chain (Equus caballus) (P02791 2-175 limits assumed): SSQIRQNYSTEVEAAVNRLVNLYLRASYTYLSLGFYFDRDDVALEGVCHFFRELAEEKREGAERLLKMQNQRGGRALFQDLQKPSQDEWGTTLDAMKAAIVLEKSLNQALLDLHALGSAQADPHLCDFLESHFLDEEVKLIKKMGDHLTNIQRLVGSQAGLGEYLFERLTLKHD

Regarding `CC(CCc1ccccc1)NC(C)C(O)c1ccc(O)cc1` (stereo unspecified), the Potency in experiment [1] was 7.94 µM (active); in experiment [2] it was 3.16 µM (active); in experiment [4] it was 5.01 µM (active); in [5], 2.51 µM (active). Further, the Potency result in [3] was “inactive”. The molecule was called inactive in experiment [6].
Regarding `CC(=O)[C@H]1CC[C@H]2[C@@H]3CC[C@H]4C[C@H](O)CC[C@]4(C)[C@H]3C(=O)C[C@]12C`, the Potency result in [1], in [2], in [7], in [3], in experiment [4] and in experiment [8] was “inactive” each time. The outcome in experiment [9] and in experiment [6] was inactive.
For `Nc1ccncc1`, the Potency result in experiment [1], in [2], in [7], in experiment [3], in experiment [4] and in experiment [5] was “inactive” in each case. In addition, the Potency entry in [8] is “inactive”. The result in [6] was inactive.
Consider `Cc1ccc(S(=O)(=O)N[C@@H](CCCCN)C(=O)CCl)cc1`, for which the Potency result in experiment [1], in [2], in experiment [3], in experiment [4] and in [8] was “inactive” each time. Further, in experiment [6], the molecule was classed as inactive.
In the case of `Fc1ccc(C(OCCN2CCN(CCCc3ccccc3)CC2)c2ccc(F)cc2)cc1`, the Potency in experiment [1] is 3.98 µM (active); in experiment [2], 3.98 µM (active); in [7], 7.08 µM (active); in [3] it was 12.6 µM (active); in [4] it was 7.94 µM (active); in [5], 2.82 µM (active). Also, the Potency in experiment [8] is 4.47 µM (active).
As to `CCCN1CCC[C@@H]2Cc3nc(N)ncc3C[C@H]21`, the Potency entry in [1], in experiment [2], in [7], in [3], in [4] and in experiment [5] was “inactive” throughout. Moreover, the Potency result in experiment [8] is “inactive”. The result in experiment [6] was inactive.
Take `NCC(O)c1ccc(O)cc1` (stereo unspecified): the Potency entry in experiment [1], in experiment [2], in [7], in experiment [3], in experiment [4] and in experiment [5] was “inactive” throughout. In addition, the Potency entry in [8] is “inactive”. The result in [10] and in experiment [6] was inactive.
Regarding `CN(C)CCC=C1c2ccccc2CCc2ccccc21`, the Potency in experiment [1] was 10 µM (active); in experiment [2], 7.94 µM (active); in [3], 8.91 µM (active); in experiment [5], 3.16 µM (active); in experiment [8], 14.1 µM (active).
As for `NCC(CC(=O)O)c1ccc(Cl)cc1` (stereo unspecified), the Potency result in experiment [1], in [2], in [7], in [3], in experiment [4] and in experiment [5] was “inactive” each time. Moreover, the Potency entry in experiment [8] is “inactive”. Also, in experiment [6], the molecule was called inactive.
Regarding `OCCN1CCN(CCCN2c3ccccc3Sc3ccc(C(F)(F)F)cc32)CC1`, the Potency in [1] is 2.82 µM (active); in [2] it was 2.51 µM (active); in experiment [7], 2.51 µM (active); in experiment [3] it was 10 µM (active); in [4] it was 10 µM (active); in experiment [5], 1.41 µM (active). Moreover, the Potency in experiment [8] was 4.47 µM (active). The molecule was called inactive in experiment [6].
With `NN=C(N)N`, the Potency entry in experiment [1], in experiment [2], in experiment [7], in experiment [3], in [4] and in [5] was “inactive” in each case. Besides, in experiment [8], the Potency result is “inactive”. For the same molecule, the molecule was called inactive in experiment [6].
For the molecule `CCCC(C)(COC(N)=O)COC(=O)NC(C)C` (stereo unspecified), the Potency result in experiment [1], in experiment [2], in [7], in [3], in experiment [4] and in experiment [5] was “inactive” in each case. Moreover, the Potency entry in experiment [8] is “inactive”. Also, the outcome in experiment [10] and in [6] was inactive.
As to `Cc1c(OCC(F)(F)F)ccnc1CS(=O)c1nc2ccccc2[nH]1` (stereo unspecified), the Potency in experiment [1] was 8.91 µM (active); in experiment [2], 10 µM (active); in [7], 11.2 µM (active); in experiment [3] it was 12.6 µM (active); in [5], 10 µM (active); in experiment [8], 11.2 µM (active).
For the molecule `Cc1cccc(C)c1NC1=NCCCS1`, the Potency in experiment [1] was 7.94 µM (active); in experiment [2] it was 14.1 µM (active); in experiment [5], 5.01 µM (active). For the same molecule, the Potency entry in experiment [7], in [3] and in experiment [8] was “inactive” throughout. The molecule was classed as inactive in experiment [6].
For `Cc1ncc(CNC(=O)N(CCCl)N=O)c(N)n1`, the Potency entry in experiment [1], in [2], in [7], in experiment [3], in experiment [4] and in experiment [5] was “inactive” each time. For the same molecule, the Potency entry in experiment [8] was “inactive”. For the same molecule, in experiment [6], the molecule was called inactive.
`O=c1[nH]cc(F)c(=O)[nH]1`: the Potency in experiment [1] is 7.08 µM (active); in [2] it was 7.94 µM (active); in experiment [7], 4.47 µM (active); in [3] it was 4.47 µM (active); in [5], 7.94 µM (active); in experiment [8], 5.01 µM (active).
Take `O=c1[nH]c2ccccc2n1C1CCN(CCCC(c2ccc(F)cc2)c2ccc(F)cc2)CC1`: the Potency in [1] was 3.98 µM (active); in experiment [2] it was 8.91 µM (active); in experiment [7] it was 3.16 µM (active); in experiment [3], 7.08 µM (active); in experiment [4], 10 µM (active); in experiment [5] it was 2.82 µM (active). In experiment [8], the Potency was 5.62 µM (active).
Regarding `NCC1(CC(=O)O)CCCCC1`, the Potency entry in [1], in experiment [2], in experiment [7], in [3], in [4] and in [5] was “inactive” in each case. In [8], the Potency result is “inactive”. For the same molecule, the result in [6] was inactive.
In the case of `CNCC(O)c1ccc(O)cc1` (stereo unspecified), the Potency entry in [1], in experiment [2], in [7], in experiment [3], in [4] and in experiment [5] was “inactive” each time. In addition, the Potency result in experiment [8] is “inactive”. For the same molecule, the outcome in experiment [10] and in experiment [6] was inactive.
For `Cc1nc2n(c(=O)c1CCN1CCC(c3noc4cc(F)ccc34)CC1)CCCC2`, the Potency was 11.2 µM (active) in experiment [1]; 11.2 µM (active) in [2]; 12.6 µM (active) in [7]; 10 µM (active) in experiment [3]; 10 µM (active) in [5].
For `CN1C[C@H](CNC(=O)OCc2ccccc2)C[C@@H]2c3cccc4c3c(cn4C)C[C@H]21`, the Potency in [1] is 5.01 µM (active); in [2], 7.08 µM (active); in experiment [7], 2.51 µM (active); in [3], 11.2 µM (active); in experiment [4] it was 10 µM (active); in experiment [5], 3.98 µM (active). Further, the Potency in experiment [8] is 11.2 µM (active). The outcome in experiment [6] was inactive.
With `O=c1c(O)c(-c2ccc(O)c(O)c2)oc2cc(O)cc(O)c12`, the Potency is 3.55 µM (active) in experiment [1]; 2.51 µM (active) in experiment [2]; 3.55 µM (active) in [7]; 7.08 µM (active) in experiment [3]; 8.91 µM (active) in experiment [4]; 4.47 µM (active) in experiment [5]. The Potency in experiment [8] is 2.82 µM (active).
